Screening data as filed in PubChem BioAssay.
AmpC no deterg: inhibitors of E. coli AmpC beta-lactamase without detergent. Potency, µM (titrated, usually from 57.1 µM), for the others: top-dose activity change, negative = inhibition, most hits filed as inhibitors. 330,000 tested, 0.52% active. AmpC nitrocefin hydrolysis, absorbance 480 nm, 0.0001% Triton. AID 485341. P00811;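 further: potency means the concentration at half of the fitted maximal effect; plate controls were no compound for no effect and no enzyme for full effect; nearly all actives have a fitted effect of over 20% in size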
Target sequence (P00811 whole entry, looked up): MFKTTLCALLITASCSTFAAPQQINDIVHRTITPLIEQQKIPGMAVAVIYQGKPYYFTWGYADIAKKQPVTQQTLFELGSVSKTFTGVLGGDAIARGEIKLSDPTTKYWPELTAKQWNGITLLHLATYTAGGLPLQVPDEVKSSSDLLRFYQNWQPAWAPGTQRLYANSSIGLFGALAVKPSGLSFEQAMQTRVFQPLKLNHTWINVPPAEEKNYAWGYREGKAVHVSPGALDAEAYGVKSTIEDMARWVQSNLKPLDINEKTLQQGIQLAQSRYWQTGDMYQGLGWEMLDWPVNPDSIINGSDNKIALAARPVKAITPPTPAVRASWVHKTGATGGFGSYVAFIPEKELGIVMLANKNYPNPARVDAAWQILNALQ
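AmpC (5.3 nM in the dispensed reagent) in 20 mM phosphate pH 7.0 with 0.01% (detergent screen) or 0.0001% Triton X-100 was preincubated with compounds for 15 min at room temperature. Nitrocefin was then added from an 800 uM solution, and hydrolysis was followed at 480 nm.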
Shiga inhibitor: Shiga toxin inhibition. 290,000 tested, 9.2% active. inhibition, % at 38.7 µM. Vero cells, Shiga toxin protein synthesis inhibition reporter; in the data active means inhibition mostly above about 28%, no sharp cut-off; inactive means mostly below about 43%; further: 0% is about no effect
AMA1-RON2 inh: inhibitors of Plasmodium falciparum AMA1-RON2 interaction | AlphaScreen AMA1-biotinylated RON2 peptide binding | Potency, µM (doses to about 58.2 µM), inactives show top-dose activity change, negative = inhibition, actives largely listed as inhibitors | 360,000 tested, 0.2% active | AID 720542;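 further: potency means the concentration at half of the fitted maximal effect; 0% = vehicle wells and -100% = peptide control; nearly all actives have a fitted effect of over 45% in size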
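AMA1 (3D7) with his tag at 25 nM final met compounds first, then biotinylated RON2 peptide at 25 nM; detection used donor plus acceptor beads, 10 µg/mL apiece, read by AlphaScreen after 30 min at room temperature.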
CHX counter: counter-screen hit for Shiga toxin inhibitors, cycloheximide; cell reporter, cycloheximide protein synthesis inhibition counterscreen; max response, %; 300,000 tested, 12% active; in the data active means max response mostly above about 13%, no sharp cut-off; inactive means mostly below about 14%; further: read at 38.3 µM for the half of the compounds with a filed dose; 0% is about no effect
SARS PLpro yeast: blocks SARS-CoV papain-like protease in a yeast assay. S. cerevisiae expressing SARS-CoV PLpro, growth rescue. Potency, µM (highest dose often 32.9 µM), for inactives: top-dose activity, positive = growth rescue, actives largely listed as activators. 330,000 tested, 0.19% active. AID 485353; calls by dose curve; further: potency means the concentration at half of the fitted maximal effect; 0% is about no effect; nearly all actives have a fitted effect of over 55% in size
AmpC inh detg: blocks E. coli AmpC beta-lactamase in detergent assay. 370,000 tested, 0.041% active. AmpC hydrolysis of nitrocefin, absorbance 480 nm, 0.01% Triton. Potency, µM (series often up to 114 µM), for the others: at the top dose activity change, negative = inhibition, actives largely listed as inhibitors;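 further: potency means the concentration at half of the fitted maximal effect; 0% = no-compound wells and -100% = no-enzyme wells; nearly all actives have a fitted effect of over 25% in size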
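AmpC (5.3 nM in the dispensed reagent) in 20 mM phosphate pH 7.0 with 0.01% (detergent screen) or 0.0001% Triton X-100 was preincubated with compounds for 15 min at room temperature. Nitrocefin was then added from an 800 uM solution, and hydrolysis was followed at 480 nm.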
* marks the source's active call; other numbers are inactive results; [ ] = dose if it differs, or a comment. The sample as a whole holds a higher share of hits than the screen did. Unless noted, the call rests on the fitted dose curve; in most records, active means well fitted curve in the direction sought with a large enough effect; inconclusive means small, poorly fitted or top-dose-only effect, or another doubt; inactive means no such curve, though single readings can be large; an effect the other way counts as inactive or inconclusive.

What do the screens show for `O=c1oc(Nc2cccc(Cl)c2)nc2ccccc12`?
AmpC no deterg: -49.5%; Shiga inhibitor: 47.5*; AMA1-RON2 inh: 9.4%; CHX counter: 36.1*; SARS PLpro yeast: 2.1%; AmpC inh detg: -4.3%

Results for COc1cc(NS(=O)(=O)c2cc3c(cc2C)N(C)CCO3)cc(OC)c1OC ?
AmpC inh detg: 26.4%

Results for CCc1ccc(-c2nc(CCl)cs2)cc1 ?
AmpC no deterg: -11.1%; Shiga inhibitor: 90.0*; AMA1-RON2 inh: 3.1%; CHX counter: 36.8*; SARS PLpro yeast: 19.7%; AmpC inh detg: -3.9%

What do the screens show for `CCOc1ccc2oc(C(=O)Nc3ccc(N4CCOCC4)cc3)c(C)c2c1`?
Shiga inhibitor: -4.3; AMA1-RON2 inh: -2.1%; CHX counter: 0.4; AmpC inh detg: 4.5%

How did O=C(Cn1nnc(-c2ccccc2)n1)N/N=C/c1cc([N+](=O)[O-])ccc1O do in these assays?
AmpC no deterg: -14.6%; Shiga inhibitor: 16.7; AMA1-RON2 inh: 44.2%; CHX counter: -2.5; SARS PLpro yeast: inconclusive; AmpC inh detg: 1.4%

Results for O=C(NCCc1ccccc1)C1CCCN1S(=O)(=O)c1ccc(F)cc1 (stereo not given) ?
AMA1-RON2 inh: 4.2%

How did CC(CN1CCN(CCOCCO)CC1)CN1c2ccccc2Sc2ccc(Cl)cc21 (stereo not given) do in these assays?
AMA1-RON2 inh: -3.0%

What do the screens show for `O=C(OCc1cccnc1)C1=Cc2ccccc2OC1`?
AmpC no deterg: -2.5%; Shiga inhibitor: 39.8*; AMA1-RON2 inh: -5.0%; CHX counter: 22.6; SARS PLpro yeast: -1.0%; AmpC inh detg: 0.4%

What do the screens show for `CC1(c2ccc3ccccc3c2)NC(=O)N(CC(=O)NCc2cccs2)C1=O` (stereo not given)?
AmpC no deterg: -17.9%; Shiga inhibitor: -11.0; AMA1-RON2 inh: -4.8%; CHX counter: -1.4; SARS PLpro yeast: -0.1%; AmpC inh detg: -1.3%

Results for C/C(Cn1nnc([N+](=O)[O-])n1)=N\NC(=O)c1ccc(O)cc1O ?
AmpC no deterg: -21.7%; Shiga inhibitor: 72.1*; AMA1-RON2 inh: -10.0%[2.32 µM]; CHX counter: 69.0*; SARS PLpro yeast: inconclusive; AmpC inh detg: -10.3%

What do the screens show for `O=C1NN(c2ccc(Cl)c(Cl)c2)C(=O)/C1=C/c1cccc(OC(=O)c2cccs2)c1`?
AmpC no deterg: inconclusive; Shiga inhibitor: 39.0; CHX counter: -1.2; SARS PLpro yeast: -2.4%; AmpC inh detg: inconclusive

What do the screens show for `O=S(=O)(O)c1ccc(N=Nc2ccccc2)cc1`?
AmpC no deterg: -11.9%; Shiga inhibitor: 3.1; AMA1-RON2 inh: -13.1%; CHX counter: 0.4; SARS PLpro yeast: 3.5%; AmpC inh detg: -13.1%

What do the screens show for `CCC/C(=N\NC(=O)CCC(=O)NCc1ccccc1)c1ccccc1`?
AmpC no deterg: -1.2%; Shiga inhibitor: -6.1; AMA1-RON2 inh: 4.6%; CHX counter: 1.2; SARS PLpro yeast: 0.0%; AmpC inh detg: inconclusive

What do the screens show for `N#C/C(=C/c1ccc(N2CCOCC2)o1)C(=O)Nc1ccccc1`?
AmpC no deterg: -2.4%; Shiga inhibitor: 75.7*; AMA1-RON2 inh: -6.9%; CHX counter: 35.8*; SARS PLpro yeast: -0.8%; AmpC inh detg: -14.6%

What do the screens show for `CCN(CC)S(=O)(=O)c1ccc(OC)c(NC(=O)c2ccc3c(c2)OCO3)c1`?
AmpC no deterg: 1.5%; Shiga inhibitor: 20.4; AMA1-RON2 inh: -0.8%; CHX counter: 5.1; SARS PLpro yeast: -0.9%; AmpC inh detg: -1.0%

What do the screens show for `CCOc1ccc(NC(=O)c2csc3c2CCCC3)cc1`?
AmpC no deterg: -9.0%; Shiga inhibitor: 32.2; AMA1-RON2 inh: 3.4%; CHX counter: 35.9*; SARS PLpro yeast: -6.2%; AmpC inh detg: -18.1%

What do the screens show for `O=C(COC(=O)/C=C/c1ccccc1)Nc1ccccc1Br`?
AmpC no deterg: -16.1%; Shiga inhibitor: -9.3; AMA1-RON2 inh: 1.5%; CHX counter: 10.2; SARS PLpro yeast: -13.1%; AmpC inh detg: 1.5%

What do the screens show for `Cc1ccc(O)c(N=Cc2ccc(C)s2)c1`?
AmpC no deterg: -29.4%; Shiga inhibitor: 52.2*; AMA1-RON2 inh: 6.6%; CHX counter: 37.4*; SARS PLpro yeast: -40.1%; AmpC inh detg: -0.1%

How did O=C(OCC(=O)C12CC3CC(CC(C3)C1)C2)c1ccccn1 do in these assays?
AmpC no deterg: 4.5%; Shiga inhibitor: -10.0; AMA1-RON2 inh: 29.1%; CHX counter: 12.5; SARS PLpro yeast: 2.7%; AmpC inh detg: -7.6%
